Reference: PubChem BioAssay AID1159580 (chemical genetic matrix, 2015)
“And” between values parts separate entries of the source, which are not always exact repeats. Identical values can stand only once. Among all 5,500 compounds or so, about 2,000 (36%) were called active. Not shown: some 18% with an inconclusive outcome. No stated cut-off is given here; in the data, active means normalized growth mostly below about 0.91 (no sharp cut-off); inconclusive means no clear call, values can overlap the other calls; inactive means mostly above about 0.92. Some of the results follow.

Experiment: chemical genetic growth profiling, strain panel (AID 1159580);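 further: tested at 20 µM; growth read once vehicle control cultures reached saturation at 30 °C; 1 = growth at the plate median or of vehicle wells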
Details: S. cerevisiae deletion strains, growth OD

Measured: normalized growth

C=CC(C1=CC(=O)C(OC)=CC1=O)c1ccccc1 (configuration not stated)
inactive: locus YAL021C, strain ccr4, stronger effect = lower value 1.04 | locus YBR021W, strain FUR4, stronger effect = lower value 0.922 | locus YBR171W, strain sec66, stronger effect = lower value 0.992 | locus YBR229C, strain ROT2, stronger effect = lower value 0.969 | locus YBR231C, strain swc5, stronger effect = lower value 0.947 | locus YCL029C, strain bik1, stronger effect = lower value 0.948 | locus YCL069W, strain vba3, stronger effect = lower value 0.954 | locus YCR088W, strain abp1, stronger effect = lower value 0.969 | locus YDL005C, strain med2, stronger effect = lower value 1 | locus YDL040C, strain nat1, stronger effect = lower value 1 | locus YDL074C, strain BRE1, stronger effect = lower value 0.781 | locus YDL101C, strain DUN1, stronger effect = lower value 0.94 | locus YDL134C, strain PPH21, stronger effect = lower value 0.944 | locus YDL185W, strain tfp1, stronger effect = lower value 0.948 | locus YDR001C, strain nth1, stronger effect = lower value 0.983 | locus YDR069C, strain doa4, stronger effect = lower value 0.982 | locus YDR150W, strain NUM1, stronger effect = lower value 0.972 | locus YDR334W, strain swr1, stronger effect = lower value 0.999 | locus YDR335W, strain msn5, stronger effect = lower value 0.968 | locus YEL037C, strain rad23, stronger effect = lower value 0.993 | locus YEL061C, strain CIN8 (second series), stronger effect = lower value 0.966 | locus YEL061C, strain CIN8, stronger effect = lower value 0.932 | locus YER016W, strain bim1, stronger effect = lower value 0.985 | locus YER110C, stronger effect = lower value 0.936 | locus YER111C, strain swi4, stronger effect = lower value 0.977 | locus YER155C, strain BEM2, stronger effect = lower value 0.956 | locus YFR010W, strain ubp6, stronger effect = lower value 0.979 | locus YGL078C, strain dbp3, stronger effect = lower value 0.998 | locus YGL167C, strain pmr1, stronger effect = lower value 0.973 | locus YGL227W, strain vid30, stronger effect = lower value 0.963 | locus YGL248W, strain PDE1, stronger effect = lower value 0.947 | locus YGL253W, strain hxk2, stronger effect = lower value 0.92 | locus YGR252W, strain gcn5, stronger effect = lower value 0.854 | locus YHR013C, strain ard1, stronger effect = lower value 0.876 | locus YHR094C, strain hxt1, stronger effect = lower value 0.956 | locus YIL073C, strain SPO22, stronger effect = lower value 0.723 | locus YIL125W, strain kgd1, stronger effect = lower value 0.963 | locus YIR030C, strain dcg1, stronger effect = lower value 0.929 | locus YJL092W, strain hpr5, stronger effect = lower value 0.95 | locus YJL115W, strain asf1, stronger effect = lower value 1 | locus YJL129C, strain trk1, stronger effect = lower value 0.947 | locus YJL134W, strain LCB3, stronger effect = lower value 0.96 | locus YJL154C, strain vps35, stronger effect = lower value 0.999 | locus YJL168C, strain set2, stronger effect = lower value 0.953 | locus YJL187C, strain SWE1 (second series), stronger effect = lower value 0.944 | locus YJR066W, strain TOR1, stronger effect = lower value 0.858
0.852 (inactive) and 0.869 (active): locus YJL095W, strain BCK1, stronger effect = lower value
active: locus YAL013W, strain DEP1, stronger effect = lower value 0.908 | locus YAL026C, strain drs2, stronger effect = lower value 0.853 | locus YAL030W, strain snc1, stronger effect = lower value 0.92 | locus YBL061C, strain skt5, stronger effect = lower value 0.847 | locus YBR009C, strain hhf1, stronger effect = lower value 0.728 | locus YBR023C, strain chs3, stronger effect = lower value 0.85 | locus YBR279W, strain paf1, stronger effect = lower value 0.858 | locus YCL011C, strain gbp2, stronger effect = lower value 0.843 | locus YCL016C, strain dcc1, stronger effect = lower value 0.845 | locus YCL061C, strain MRC1, stronger effect = lower value 0.911 | locus YDL035C, strain GPR1, stronger effect = lower value 0.825 | locus YDL192W, strain arf1, stronger effect = lower value 0.843 | locus YDR101C, strain arx1, stronger effect = lower value 0.854 | locus YDR137W, strain rgp1, stronger effect = lower value 0.616 | locus YDR159W, strain sac3, stronger effect = lower value 0.85 | locus YDR162C, strain NBP2, stronger effect = lower value 0.607 | locus YDR195W, strain ref2 1.32 [resistant] | locus YDR297W, strain sur2, stronger effect = lower value 0.913 | locus YDR318W, strain mcm21, stronger effect = lower value 0.83 | locus YDR388W, stronger effect = lower value 0.907 | locus YDR392W, strain spt3, stronger effect = lower value 0.233 | locus YDR502C, strain sam2, stronger effect = lower value 0.902 | locus YEL003W, strain gim4, stronger effect = lower value 0.823 | locus YER015W, strain faa2, stronger effect = lower value 0.815 | locus YER155C, strain BEM2 (second series), stronger effect = lower value 0.43 | locus YER167W, strain BCK2, stronger effect = lower value 0.747 | locus YGL086W, strain mad1, stronger effect = lower value 0.853 | locus YGL173C, strain kem1, stronger effect = lower value 0.855 | locus YGL240W, strain doc1, stronger effect = lower value 0.708 | locus YGR078C, strain PAC10, stronger effect = lower value 0.734 | locus YGR135W, strain pre9, stronger effect = lower value 0.864 | locus YGR229C, strain SMI1, stronger effect = lower value 0.692 | locus YHR027C, strain rpn1, stronger effect = lower value 0.92 | locus YHR030C, strain SLT2, stronger effect = lower value 0.895 and 0.797 | locus YHR079C, strain IRE1 (second series), stronger effect = lower value 0.908 | locus YHR079C, strain IRE1, stronger effect = lower value 0.824 | locus YHR129C, strain ARP1, stronger effect = lower value 0.88 | locus YHR142W, strain chs7, stronger effect = lower value 0.729 | locus YHR200W, strain rpn10, stronger effect = lower value 0.92 | locus YIL066C, strain RNR3, stronger effect = lower value 0.824 | locus YJL095W, strain BCK1 (second series), stronger effect = lower value 0.873 | locus YJL164C, strain tpk1, stronger effect = lower value 0.77 | locus YJL166W, strain qcr8, stronger effect = lower value 0.686 | locus YJL187C, strain SWE1, stronger effect = lower value 0.855 | locus YJR043C, strain POL32, stronger effect = lower value 0.768
